High-throughput results as filed in PubChem BioAssay.
A selection: hits, their analogues and other compounds. The true share with any hit is near 2.8%.
POLI inh: blocks human DNA polymerase iota activity; Pol iota fluorescent replication assay, 10 min; 390,000 tested, 1% active; Potency, µM (doses to about 115 µM), for the others: at the top dose activity, negative = inhibition, actives largely listed as inhibitors; AID 588590; Q9UNA4; note: potency is the fitted concentration of half-maximal effect
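Fluorescent replication assay read twice, at 0 min and 10 min after adding 50 nM (final) substrate. Enzyme (10 nM) and compounds were first incubated 15 min at room temperature; enzyme-free buffer wells were negative controls.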
Pol beta inh: inhibitors of human DNA polymerase beta | AID 485314 | 340,000 tested, 1.3% active | Pol beta primer extension/strand displacement, fluorescence kinetic | Potency, µM (highest dose often 114 µM), without a hit: top-dose activity change, negative = inhibition, usual class: inhibitors | P06746; note: potency is the fitted concentration of half-maximal effect; % is set by controls: 0 for no effect and ±100 for the full control effect
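Values derive from four-parameter Hill fits of normalized kinetic data: reads at 0 and 10 min following addition of 50 nM substrate to 10 nM Pol beta preincubated 15 min with compound.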
Pol kappa inh-1: inhibitors of human DNA polymerase kappa; Q9UBT6; purified Pol kappa, fluorescent DNA synthesis assay, 10 min; Potency, µM (highest dose often 107 µM), for inactives: at the highest dose activity, negative = inhibition, actives largely listed as inhibitors; 400,000 tested, 0.53% active; AID 588579; note: potency is the fitted concentration of half-maximal effect; % is set by controls: 0 for no effect and ±100 for the full control effect
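50 nM final substrate added after 15 min RT preincubation of 10 nM Pol kappa with compound; fluorescence read at 0 and 10 min.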
Pol eta inh-1: DNA polymerase eta (human) inhibition. Q9Y253. recombinant Pol eta, fluorescent DNA replication assay. Potency, µM (highest dose often 114 µM), without a hit: at the highest dose activity change, negative = inhibition, hits mostly inhibitors. 390,000 tested, 1.2% active. AID 588591; note: potency is the fitted concentration of half-maximal effect; % is set by controls: 0 for no effect and ±100 for the full control effect
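Fluorescent replication assay: 50 nM final substrate added after a 15 min room-temperature compound preincubation with 10 nM enzyme. Signal taken at 0 min and again at 10 min.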
WRN helicase inh-1: blocks human WRN helicase. 360,000 tested, 0.46% active. AID 651768. WRN helicase unwinding, fluorescent forked duplex, kinetic. Potency, µM (top dose mostly 114 µM), inactives show at the top dose activity change, negative = inhibition, most hits filed as inhibitors. Q14191; note: potency is the fitted concentration of half-maximal effect; % is set by controls: 0 for no effect and ±100 for the full control effect; nearly all actives have a fitted effect of over 55% in size
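Enzyme (20 nM final) and test compound sit together 15 min at room temperature before substrate addition. Substrate is a single-forked duplex oligonucleotide (100 nM) labelled with fluorophore and quencher, with 2 mM ATP; helicase unwinding raises red fluorescence, read kinetically.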
PI5P4Ka inh: PI5P4K alpha (human) kinase inhibition; P48426; PI5P4Kalpha enzyme, ADP-Glo luminescence, 60 min; hits give low values; max response, %; 330,000 tested, 1.2% active; active = max response of -50% or lower; inconclusive = between -30% and -50%; inactive = -30% or higher; note: value at the top dose of about 77 µM; % is set by controls: 0 for no effect and ±100 for the full control effect
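Single end-point luminescence (ADP-Glo) quantified ADP from PI5P4Kalpha turnover; ATP 5 microM final, 1 h at RT, 0.1% CHAPS and 0.28 mM EGTA in HEPES pH 7.4.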
TbPGK inh: validation of Trypanosoma brucei phosphoglycerate kinase inhibitors; TbPGK coupled GAPDH assay, Kinase-Glo luminescence; Potency, µM (doses to about 57.5 µM), inactives show at the top dose activity change, negative = inhibition, actives largely listed as inhibitors; 500 tested, 79% active; shares compounds with Pol kappa inh-1; note: potency is the fitted concentration of half-maximal effect; % is set by controls: 0 for no effect and ±100 for the full control effect; nearly all actives have a fitted effect of over 65% in size
POLI cherry-pick: Confirm cherry-picked inhibitors of human polymerase iota | AID 720496 | 1,500 tested, 77% active | shares compounds with Pol kappa inh-1 | Pol iota primer extension, TAMRA/BHQ fluorescence | Potency, µM, hits mostly inhibitors; note: potency is the fitted concentration of half-maximal effect
Pol kappa inh-2: Pol kappa (human) inhibition, cherry-pick confirmation. 920 tested, 76% active. shares compounds with Pol eta inh-1. Potency, µM, actives largely listed as inhibitors. purified Pol-kappa, fluorescent strand-displacement substrate; note: potency is the fitted concentration of half-maximal effect
Pol eta inh-2: Pol eta (human) inhibition, cherry-pick confirmation | shares compounds with Pol eta inh-1 | Pol eta primer extension, TAMRA/BHQ fluorescence, 10 min | Potency, µM, actives largely listed as inhibitors | 2,600 tested, 64% active; note: potency is the fitted concentration of half-maximal effect
WRN helicase inh-2: WRN helicase inhibition, cherry-pick retest; shares compounds with WRN helicase inh-1; WRN helicase DNA unwinding, fluorescence kinetic; Potency, µM (doses to about 57.1 µM), without a hit: top-dose activity, negative = inhibition, usual class: inhibitors; 610 tested, 63% active; note: potency is the fitted concentration of half-maximal effect; nearly all actives have a fitted effect of over 65% in size
TO DNA binding: DNA binding via thiazole orange displacement | shares compounds with WRN helicase inh-1 | AID 720499 | thiazole orange DNA binding displacement, fluorescence | 610 tested, 10% active | Potency, µM (titrated, usually from 57.1 µM), for inactives: at the highest dose activity change, negative = inhibition, usual class: inhibitors;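 note: drop in dye fluorescence marks compound binding to DNA; potency is the fitted concentration of half-maximal effect; % is set by controls: 0 for no effect and ±100 for the full control effect; nearly all actives have a fitted effect of over 60% in size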
BLM helicase inh: BLM helicase inhibition, WRN selectivity check | Potency, µM (series often up to 57.1 µM), for inactives: at the highest dose activity change, negative = inhibition, most hits filed as inhibitors | Recombinant BLM helicase DNA unwinding, red fluorescence | 610 tested, 60% active | AID 720503 | shares compounds with WRN helicase inh-1; note: potency is the fitted concentration of half-maximal effect; nearly all actives have a fitted effect of over 60% in size
ADP-Glo interf: interferes with ADP-Glo detection without enzyme present; shares compounds with PI5P4Ka inh; ADP-Glo detection counter-screen, luciferase luminescence, no enzyme; Potency, µM (top dose mostly 76.9 µM), for the others: at the top dose activity change, negative = inhibition, actives largely listed as inhibitors; 1,100 tested, under 10 active; AID 743285
* hit, by the source's call; [ ] = dose if it differs, or a comment. Unless noted, calls come from the whole dose curve; as a rule, active = well fitted curve in the direction sought with a large enough effect; inconclusive = small, poorly fitted or top-dose-only effect, or another doubt; inactive = no such curve, though single readings can be large; an effect the other way counts as inactive or inconclusive.

What do the screens show for `Cc1ccc(C)n1/N=C1/NC(=O)CS1`?
POLI inh: 2.5µM*; Pol beta inh: 18µM*; Pol kappa inh-1: 10µM*; Pol eta inh-1: 2.2µM*; WRN helicase inh-1: 16µM*; PI5P4Ka inh: -52*; TbPGK inh: inconclusive; POLI cherry-pick: 42*; Pol eta inh-2: 30*; WRN helicase inh-2: 24µM*; TO DNA binding: -9%; BLM helicase inh: 5.4µM*

Results for O=C1c2cc([N+](=O)[O-])cc3cc([N+](=O)[O-])cc(c23)C(=O)N1c1ccccn1 ?
POLI inh: inconclusive; Pol beta inh: inconclusive; Pol kappa inh-1: inconclusive; Pol eta inh-1: 16µM*; WRN helicase inh-1: inconclusive; PI5P4Ka inh: -28; POLI cherry-pick: 67*; Pol kappa inh-2: 21*; Pol eta inh-2: 30*

What do the screens show for `COc1ccc2c([N+](=O)[O-])c(Cl)[nH]c2c1`?
POLI inh: 11µM*; Pol beta inh: -20%; Pol kappa inh-1: 50µM*; Pol eta inh-1: 20µM*; WRN helicase inh-1: -20%[11.6 µM]; PI5P4Ka inh: -57*; POLI cherry-pick: 38*; Pol eta inh-2: 27*; ADP-Glo interf: 0%

Results for O=c1[nH]c(N2CCOCC2)cc2ccccc12 ?
POLI inh: inconclusive; Pol kappa inh-1: -32%; Pol eta inh-1: -9%; WRN helicase inh-1: 14%; PI5P4Ka inh: -3; ADP-Glo interf: -5%

Results for O=C(CCCN1C(=O)/C(=C\c2ccco2)SC1=S)Nc1ccc(O)cc1C(=O)O ?
POLI inh: 8.9µM*; Pol beta inh: inconclusive; Pol kappa inh-1: 22µM*; Pol eta inh-1: 4.5µM*; WRN helicase inh-1: 16µM*; PI5P4Ka inh: inconclusive; POLI cherry-pick: 34*; Pol eta inh-2: 27*; WRN helicase inh-2: 7.6µM*; TO DNA binding: inconclusive; BLM helicase inh: 22µM*

How did CCn1c(SCc2nc3sc(C(=O)O)c(C)c3c(=O)[nH]2)nc2ccccc21 do in these assays?
POLI inh: 2.8µM*; Pol beta inh: 8.9µM*; Pol kappa inh-1: 3.5µM*; Pol eta inh-1: 0.71µM*; WRN helicase inh-1: 20µM*; PI5P4Ka inh: -64*; TbPGK inh: inconclusive; POLI cherry-pick: 9.5*; Pol eta inh-2: 2.7*; WRN helicase inh-2: 6.8µM*; TO DNA binding: 12µM*; BLM helicase inh: 19µM*; ADP-Glo interf: 1%

What do the screens show for `O=C(CN1C(=O)S/C(=C\c2ccccn2)C1=O)Nc1ccccc1`?
POLI inh: 16%; Pol beta inh: 11%; Pol kappa inh-1: -2%; Pol eta inh-1: -4%; WRN helicase inh-1: 11%; PI5P4Ka inh: -2

Results for O=C(CC1N=C2c3ccccc3N=C(SCc3cccc(F)c3)N2C1=O)NCc1ccc2c(c1)OCO2 (stereo unspecified) ?
POLI inh: -9%; Pol beta inh: -22%; Pol kappa inh-1: -15%[60.1 µM]; Pol eta inh-1: -7%

Results for COc1ccc(NC(=O)CN(C)C(=O)c2cc(-c3ccco3)nc3ccccc23)cc1 ?
POLI inh: 8.9µM*; Pol kappa inh-1: 45µM*; Pol eta inh-1: 2.8µM*; WRN helicase inh-1: 63µM*; PI5P4Ka inh: -74*; POLI cherry-pick: 30*; Pol eta inh-2: 43*; ADP-Glo interf: -5%

How did O=C(NCc1ccccn1)C1CCN(S(=O)(=O)c2ccccc2)CC1 do in these assays?
POLI inh: -10%; Pol beta inh: 14%; Pol kappa inh-1: 8%; Pol eta inh-1: -10%; WRN helicase inh-1: -7%; PI5P4Ka inh: 1

How did O=C1CSC(=S)N1Cc1cccnc1 do in these assays?
POLI inh: inconclusive; Pol beta inh: -24%; Pol kappa inh-1: -19%; Pol eta inh-1: inconclusive; WRN helicase inh-1: -9%[57.1 µM]; PI5P4Ka inh: -18; Pol eta inh-2: inconclusive

Results for Cc1cc2ccc(Cl)nc2nc1C ?
POLI inh: 34%; Pol kappa inh-1: 5%

Results for COc1ccc(S(=O)(=O)N2CCN(C(=O)c3cc4c(s3)CCC4)CC2)cc1 ?
POLI inh: 2.8µM*; Pol kappa inh-1: 28µM*; Pol eta inh-1: 2.2µM*; WRN helicase inh-1: 35µM*; PI5P4Ka inh: -82*; POLI cherry-pick: 3*; Pol kappa inh-2: 3*; Pol eta inh-2: 7.6*; WRN helicase inh-2: 7.6µM*; TO DNA binding: inconclusive; BLM helicase inh: 1.1µM*; ADP-Glo interf: 5%

Results for CCCN(C(=O)/C=C/c1nc2ccccc2s1)C1CCS(=O)(=O)C1 (stereo unspecified) ?
POLI inh: -15%; Pol kappa inh-1: -7%; Pol eta inh-1: -5%; WRN helicase inh-1: -12%; PI5P4Ka inh: inconclusive
